High-throughput results: PubChem BioAssay, several laboratories
In the library only some 2.1% were active in any assay of this set; here they are far more common.
PLCb3 inh – blocks human PLC-beta3 enzyme activity; Q01970; Purified PLC-beta3, fluorogenic substrate, fluorescence; inhibition, % at 12.2 µM; actives 0.18% (n = 370,000); in the data active = inhibition above about 11%
ADAM17 inh – inhibits human ADAM17. actives 0.83% (n = 370,000). inhibition, % at 6.95 µM. recombinant ADAM17, EDANS/DABCYL FRET peptide cleavage;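 active = inhibition above the mean of compounds lying between control limits plus 3 SD, set per campaign, cut at about 8.5% in these data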
PLC-gamma1 inh – PLC-gamma1 (human) inhibition, primary screen; P19174; inhibition, % at 12.2 µM; purified PLC-gamma1, fluorogenic substrate, fluorescence; AID 720700; actives 0.84% (n = 370,000); in the data active = inhibition above about 9.5%
Target sequence (P19174 whole entry, looked up): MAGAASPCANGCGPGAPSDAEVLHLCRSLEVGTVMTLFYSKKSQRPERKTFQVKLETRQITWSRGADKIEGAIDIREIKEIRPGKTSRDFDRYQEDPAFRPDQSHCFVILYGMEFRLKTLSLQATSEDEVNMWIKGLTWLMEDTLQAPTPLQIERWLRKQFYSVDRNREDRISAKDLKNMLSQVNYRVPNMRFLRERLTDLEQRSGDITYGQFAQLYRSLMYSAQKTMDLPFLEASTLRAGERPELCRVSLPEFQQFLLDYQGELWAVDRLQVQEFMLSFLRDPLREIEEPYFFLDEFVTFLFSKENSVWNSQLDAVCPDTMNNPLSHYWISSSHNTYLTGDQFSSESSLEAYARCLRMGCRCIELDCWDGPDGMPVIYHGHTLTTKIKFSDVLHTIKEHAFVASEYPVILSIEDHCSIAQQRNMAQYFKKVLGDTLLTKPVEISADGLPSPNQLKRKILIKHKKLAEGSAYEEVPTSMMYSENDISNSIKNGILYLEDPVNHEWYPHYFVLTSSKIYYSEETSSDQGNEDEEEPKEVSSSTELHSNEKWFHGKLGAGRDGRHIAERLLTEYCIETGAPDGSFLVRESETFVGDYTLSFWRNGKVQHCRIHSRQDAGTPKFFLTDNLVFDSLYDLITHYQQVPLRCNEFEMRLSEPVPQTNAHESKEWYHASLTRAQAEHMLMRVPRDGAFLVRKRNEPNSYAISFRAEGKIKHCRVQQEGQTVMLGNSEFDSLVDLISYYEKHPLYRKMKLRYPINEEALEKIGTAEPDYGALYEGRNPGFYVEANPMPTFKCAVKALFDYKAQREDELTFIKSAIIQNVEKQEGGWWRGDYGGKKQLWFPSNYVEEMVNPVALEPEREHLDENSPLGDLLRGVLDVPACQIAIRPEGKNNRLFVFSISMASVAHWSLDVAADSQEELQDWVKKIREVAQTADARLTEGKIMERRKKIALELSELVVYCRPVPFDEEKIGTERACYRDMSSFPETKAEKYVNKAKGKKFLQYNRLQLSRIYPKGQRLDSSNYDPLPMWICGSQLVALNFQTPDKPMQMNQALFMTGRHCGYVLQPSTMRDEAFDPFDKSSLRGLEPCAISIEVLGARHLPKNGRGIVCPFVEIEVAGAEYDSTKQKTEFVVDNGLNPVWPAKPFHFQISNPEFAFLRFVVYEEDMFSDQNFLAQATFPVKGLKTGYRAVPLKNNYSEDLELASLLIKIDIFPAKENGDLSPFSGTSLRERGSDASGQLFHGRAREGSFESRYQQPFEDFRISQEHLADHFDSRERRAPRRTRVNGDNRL
Rce1 inh – yeast Ras-converting enzyme inhibition; yeast membranes, quenched prenylated peptide cleavage fluorescence; calls only; actives 0.27% (n = 290,000); AID 2563;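 active = fall in fluorescence gain of 50% or more versus controls, with final raw signal at or below 3038400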
ADAM10 inh – ADAM10 inhibition, QFRET primary screen. O14672. recombinant ADAM10, EDANS/DABCYL FRET peptide cleavage, 3 h. inhibition, % at 7 µM. actives 0.62% (n = 370,000). AID 720582;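 active = inhibition above a per-campaign cutoff equal to the mean of compounds falling between control-based bounds plus 3 SD, cut at about 20% in these data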
ADAM10 confirm – human ADAM10 inhibition, confirmation. shares compounds with ADAM10 inh. inhibition, % at 6.95 µM. ADAM10 QFRET peptide cleavage, EDANS fluorescence. AID 743208. actives 1% (n = 2,100);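 active = inhibition above about 20% chosen separately for each screening run, limit read from the data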
ADAM17 counter – ADAM17 inhibition, counter-screen for ADAM10 exosite hits; ADAM17 QFRET peptide cleavage, EDANS fluorescence; inhibition, % at 6.95 µM; shares compounds with ADAM10 inh; actives 0.5% (n = 2,100);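 active = mean triplicate inhibition above the solvent-only control wells' mean plus 3 SD, cut at about 12% in these data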
ADAM10 ctr – ADAM10 inhibition, counter-screen for ADAM17 exosite hits; shares compounds with ADAM17 inh; recombinant ADAM10, EDANS/DABCYL FRET peptide cleavage, 3 h; inhibition, % at 6.95 µM; actives 47% (n = 2,900);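 active = mean inhibition over the triplicate runs exceeds the activity threshold set in the earlier primary screen, cut at about 20% in these data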
ADAM17 confirm – human ADAM17 inhibition, confirmation. recombinant ADAM17, EDANS/DABCYL QFRET peptide cleavage. shares compounds with ADAM17 inh. actives 65% (n = 2,900). inhibition, % at 6.95 µM;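 active = mean inhibition across replicates above the hit cutoff set in the primary screen, cut at about 8.5% in these data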
Each line names hits and unclear results; the compound was inactive in the other large screens (follow-up assays come after a bar, where shown).

FC(F)(F)c1cccc(NC(=S)NCc2ccc(Cl)cc2)c1	ADAM17 inh 9.1, ADAM10 inh 22.3 | ADAM10 confirm inactive | ADAM17 counter inactive | ADAM10 ctr 26.1 | ADAM17 confirm 15.0
O=C(NCCSc1ccccc1)c1ccc(Br)cc1	none
COC(=O)[C@]12C[C@H](CC(=O)NCCC(C)C)C(=O)N(Cc3cccc4ccccc34)C1=C[C@H](C(C)C)O[C@@H]2C1CC1	ADAM17 inh 8.6, ADAM10 inh 20 (no result: Rce1 inh) | ADAM10 confirm inactive | ADAM17 counter inactive | ADAM10 ctr 34 | ADAM17 confirm 22
COc1ccc2c(CC(=O)OCC(=O)N(C)c3c(N)n(Cc4ccccc4)c(=O)[nH]c3=O)coc2c1	none (no result: Rce1 inh)
C[C@H]1CN([C@@H](C)CO)C(=O)Cc2cc(NC(=O)CCC(F)(F)F)ccc2O[C@H]1CN(C)Cc1ccc(C(F)(F)F)cc1	ADAM17 inh 11, ADAM10 inh 25 (no result: Rce1 inh) | ADAM10 confirm inactive | ADAM17 counter inactive | ADAM10 ctr 27 | ADAM17 confirm 16
Cc1ccc(S(=O)(=O)N2CCC(=O)N(C(COCc3cccc(Cl)c3)C(C)C)CC2)cc1 (configuration not stated)	none
Cc1cc(C)c2c(=O)[nH]c(SCc3ccc([N+](=O)[O-])cc3)nc2n1	none (no result: Rce1 inh)
Oc1ccc(Cl)cc1-c1cc(-c2cccc(Br)c2)n[nH]1	ADAM17 inh 10, ADAM10 inh 25 | ADAM10 confirm inactive | ADAM17 counter inactive | ADAM10 ctr 31 | ADAM17 confirm 17
COc1ccc(OC)c(CNc2ccc([N+](=O)[O-])cc2C)c1	none
CCCCCC(=O)N1C[C@H](n2cc(COC(=O)c3ccccc3)nn2)[C@@H](O)C[C@@H]1c1ccc(OC)cc1	none (no result: Rce1 inh)
O=C(CSC1CC(=O)N(CC(c2ccccc2)c2ccccc2)C1=O)Nc1ccc(Cl)cc1 (configuration not stated)	ADAM17 inh 16, ADAM10 inh 25 | ADAM10 confirm inactive | ADAM17 counter inactive | ADAM10 ctr 32 | ADAM17 confirm 20
COc1ccc(C(O)c2ncc(-c3cccc(C(F)(F)F)c3)[nH]2)cc1F (configuration not stated)	none (no result: Rce1 inh)
CC(C)(C)c1ccc(-c2nnc(SCC(=O)Nc3ccc(S(=O)(=O)Nc4nccs4)cc3)n2-c2ccc(Cl)cc2)cc1	ADAM17 inh 12.9, ADAM10 inh 26.7 (no result: Rce1 inh) | ADAM10 confirm inactive | ADAM17 counter inactive | ADAM10 ctr 26.6 | ADAM17 confirm 16.5
CCc1c(C2(O)CCCCC2)[nH]c2ccc(C(F)(F)F)cc12	none
Cc1nc(SC2CC(=O)N(c3cc(Cl)cc(Cl)c3)C2=O)nc2c1CCCC2 (configuration not stated)	ADAM17 inh 10.3, ADAM10 inh 34.2 | ADAM10 confirm inactive | ADAM17 counter inactive | ADAM10 ctr inactive | ADAM17 confirm inactive
CCOC(=O)C1=CN(Cc2cccc(F)c2)S(=O)(=O)NC1c1ccc(Br)cc1F (configuration not stated)	ADAM17 inh 9.6, ADAM10 inh 21 (no result: Rce1 inh) | ADAM10 confirm inactive | ADAM17 counter inactive | ADAM10 ctr 24 | ADAM17 confirm 15
CCCCOCCCNC(=O)C[C@@H]1C[C@@]2(C(=O)OC)CC(C)(C)CC=C2N(Cc2cccc3ccccc23)C1=O	ADAM17 inh 13, ADAM10 inh 22 (no result: Rce1 inh) | ADAM10 confirm inactive | ADAM17 counter inactive | ADAM10 ctr 27 | ADAM17 confirm 16
Cc1cccc(C)c1OCC(=O)N(Cc1ccc(Cl)cc1)C1CCS(=O)(=O)C1 (configuration not stated)	ADAM17 inh 9.2, ADAM10 inh 20.2 | ADAM10 confirm inactive | ADAM17 counter inactive | ADAM10 ctr inactive | ADAM17 confirm inactive
Cc1ccc(S(=O)(=O)Nc2ccc(NC(=O)Nc3cccc(C(F)(F)F)c3)cc2)cc1	ADAM17 inh 22, ADAM10 inh 41 | ADAM10 confirm inactive | ADAM17 counter inactive | ADAM10 ctr 43 | ADAM17 confirm 19
Cc1ccc(NC(=O)Cc2ccc(Cl)c(Cl)c2)cc1S(=O)(=O)N(C)C	ADAM17 inh 15, ADAM10 inh 28 | ADAM10 confirm inactive | ADAM17 counter inactive | ADAM10 ctr inactive | ADAM17 confirm 9.6
O=C(Nc1ccccc1)C1=C[C@H](C2CCCCC2)C[C@H](OCc2ccc(CO)cc2)O1	none
COc1ccc(-c2c(S(=O)(=O)c3ccccc3)cnn2-c2ccccc2)cc1	none
CCOc1ccc(CCN2C(=S)N([C@@H](Cc3ccc(O)cc3)CN3CCC[C@@H]3CN3C(=S)NC[C@@H]3CC(C)C)C[C@@H]2Cc2ccc(O)cc2)cc1	ADAM17 inh 9.8, ADAM10 inh 23 (no result: Rce1 inh) | ADAM10 confirm inactive | ADAM17 counter inactive | ADAM10 ctr 47 | ADAM17 confirm 24
Cc1ccccc1NC(=O)C1CC(=O)N(c2ccc3c4c(cccc24)CC3)C1 (configuration not stated)	none
O=C(NC(=S)N1CCCCCC1)c1ccccc1Cl	none
O=C(Nc1ccc([N+](=O)[O-])cc1)c1ccccc1F	none
Cc1cc(NC(=O)CS(=O)(=O)c2cn(Cc3cccc(Br)c3)c3ccccc23)no1	ADAM17 inh 10, ADAM10 inh 24 (no result: Rce1 inh) | ADAM10 confirm inactive | ADAM17 counter inactive | ADAM10 ctr inactive | ADAM17 confirm 8.7
CCN(CC)C(=O)c1sc(NC(=O)c2ccc(OC)c([N+](=O)[O-])c2)c(C#N)c1C	none (no result: PLCb3 inh, ADAM17 inh, PLC-gamma1 inh, ADAM10 inh)
C=CCC[C@H](Cc1ccc(F)cc1)C(=O)OC[C@H](Cc1c[nH]c2ccccc12)NC(=O)[C@H](CC=C)CC(=O)NCCO	ADAM17 inh 9.4, ADAM10 inh 24.5 (no result: Rce1 inh) | ADAM10 confirm inactive | ADAM17 counter inactive | ADAM10 ctr 43.3 | ADAM17 confirm 22.5
Cc1ccc(C(=O)NNC(=S)NC(=O)c2ccc(Cl)cc2)cc1	ADAM17 inh 12.4, ADAM10 inh 19.8 | ADAM10 confirm inactive | ADAM17 counter inactive | ADAM10 ctr inactive | ADAM17 confirm inactive
COCc1cc(=O)[nH]c(/N=C(\N)Nc2cccc(Cl)c2)n1	none
CCCCCCCC/C=C\CCCCCCCC(=O)NCCc1ccc(O)c(O)c1	ADAM17 inh 13, ADAM10 inh 28 (no result: Rce1 inh) | ADAM10 confirm inactive | ADAM17 counter inactive | ADAM10 ctr 26 | ADAM17 confirm 17
COc1ccc(C(c2c(C)n(C)n(-c3ccccc3)c2=O)c2c(C)n(C)n(-c3ccccc3)c2=O)cc1OC	none (no result: Rce1 inh)
COC(=O)Cc1ccc(NC(=S)N2CCN(CCO)CC2)cc1	none
CCC(CO)Nc1cccc2c1S(=O)(=O)N(Cc1cn(Cc3ccc(F)cc3)nn1)Cc1ccccc1O2 (configuration not stated)	none (no result: Rce1 inh)
COc1cc(CN2CCN(c3cccc(C)c3C)CC2)cc(Br)c1O	ADAM17 inh 9.8, ADAM10 inh 24 | ADAM10 confirm inactive | ADAM17 counter inactive | ADAM10 ctr 22 | ADAM17 confirm 11
